Screens (PubChem BioAssay)
In the library only some 12% were active in any assay of this set; here they are far more common.
G9a block – qHTS Assay for Inhibitors of Histone Lysine Methyltransferase G9a. G9a H3K9 monomethylation, AlphaScreen, 2 h. Potency, µM (doses to about 102 µM), inactives show at the top dose activity, negative = inhibition, hits mostly inhibitors. 8.8% of 350,000 active; also: % is scaled to controls: 0 for no effect and ±100 for the full control effect; nearly all actives have a fitted effect of over 75% in size
Target sequence (Q96KQ7 913-1193 limits assumed): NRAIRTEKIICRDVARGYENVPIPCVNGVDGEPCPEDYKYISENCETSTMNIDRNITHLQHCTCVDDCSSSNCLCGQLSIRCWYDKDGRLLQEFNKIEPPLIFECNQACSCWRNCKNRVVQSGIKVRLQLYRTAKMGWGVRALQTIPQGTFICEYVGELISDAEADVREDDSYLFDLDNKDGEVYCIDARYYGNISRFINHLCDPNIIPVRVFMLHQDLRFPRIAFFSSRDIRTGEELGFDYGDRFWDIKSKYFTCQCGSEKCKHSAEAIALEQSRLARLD
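AlphaScreen detection with an anti-monomethyl H3K9 antibody quantified product after a 2 h room-temperature reaction containing 500 nM biotinylated H3K9 peptide, 20 µM SAM and 20 nM enzyme, which had been preincubated 15 min with compound.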
L3MBTL1 block – qHTS Assay for the Inhibitors of L3MBTL1; AlphaScreen L3MBTL1–H3K9me1 peptide binding; Lethal(3)malignant brain tumor-like protein 1 (Homo sapiens), Q9Y468; 0.66% of 230,000 active; Potency, µM (series often up to 57.1 µM), for inactives: top-dose activity, negative = inhibition, usual class: inhibitors; also: % is scaled to controls: 0 for no effect and ±100 for the full control effect; nearly all actives have a fitted effect of over 60% in size
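L3MBTL1 50 nM + b-AHA-H3(1-15)K9me1 75 nM, 30 min RT; compound added, 30 min RT; streptavidin donor/Ni-chelate acceptor beads 10 ug/mL each final, 30 min RT dark; AlphaScreen read.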
BAZ2B block – qHTS Assay for Inhibitors of BAZ2B; Bromodomain adjacent to zinc finger domain protein 2B (Homo sapiens), Q9UIF8; AlphaScreen BAZ2B-H3K14Ac peptide displacement; Potency, µM (highest dose often 114 µM), for inactives: at the top dose activity change, negative = inhibition, hits mostly inhibitors; 4.4% of 360,000 active; also: % is scaled to controls: 0 for no effect and ±100 for the full control effect; nearly all actives have a fitted effect of over 60% in size
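AlphaScreen luminescence quantifies BAZ2B engagement of H3K14Ac peptide; the protein and biotinylated peptide are both at 50 nM final, buffer PBS pH 7.4 with 0.01% Tween-20, all steps at room temperature.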
Sfp inh – qHTS Assay for Inhibitors of Bacillus subtilis Sfp phosphopantetheinyl transferase (PPTase); 4'-phosphopantetheinyl transferase ffp (Bacillus subtilis), Q9F4F7; Biochemical Sfp PPTase activity, qHTS; Potency, µM, inactives show largest response in the series, negative = inhibition, hits mostly inhibitors; 3.5% of 310,000 active; AID 1490, 2009;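 also: the enzyme is Sfp with the accession as filed and its product quenches rhodamine fluorescence; 0% = enzyme reaction without inhibitor and -100% = no enzyme wells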
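After 15 min at room temperature with compound, 15 nM Sfp received 5 uM rhodamine-CoA plus 12.5 uM BHQ-2-ybbR (50 mM Hepes pH 7.6, 10 mM MgCl2). Rate came from the fluorescence difference over 30 min, ex 525/em 598 nm.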
HP1b chromo inh – HTS for Inhibitors of HP1-beta Chromodomain Interactions with Methylated Histone Tails; Chromobox protein homolog 1 (Homo sapiens), P83916; AlphaScreen HP1-beta / biotin-H3K9me3 peptide binding; Potency, µM (doses to about 114 µM), inactives show at the highest dose activity change, negative = inhibition, most hits filed as inhibitors; 0.56% of 390,000 active; AID 540317, 2011; also: nearly all actives have a fitted effect of over 70% in size
Target sequence (P83916 whole entry, looked up): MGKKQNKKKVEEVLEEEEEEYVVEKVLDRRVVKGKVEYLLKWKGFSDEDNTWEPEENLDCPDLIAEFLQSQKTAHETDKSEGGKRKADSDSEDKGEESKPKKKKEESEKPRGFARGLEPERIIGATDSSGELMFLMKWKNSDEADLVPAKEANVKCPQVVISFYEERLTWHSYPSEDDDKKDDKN
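AlphaScreen: HP1-beta (50 nM) preformed 30 min with biotin-H3(1-18)K9me3 peptide (50 nM) in PBS pH 7.4, 0.01% Tween-20. Compound added for 30 min at RT, then streptavidin donor/nickel chelate acceptor beads (10 ug/mL) for 30 min.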
JMJD2A Tudor inh – qHTS Assay for Inhibitors of JMJD2A-Tudor Domain | Lysine-specific demethylase 4A (Homo sapiens), O75164 | AlphaScreen JMJD2A-Tudor / H3K4me3 peptide binding | Potency, µM (top dose mostly 114 µM), for the others: at the highest dose activity change, negative = inhibition, hits mostly inhibitors | 4.4% of 390,000 active | AID 504339, 2011; also: % is scaled to controls: 0 for no effect and ±100 for the full control effect; nearly all actives have a fitted effect of over 50% in size
* = called active by the depositor; u = inconclusive; x = not tested or not shown; [ ] = another dose, or the depositor's remark. Calls follow the shape of the dose curve; as a rule, active = well fitted curve in the direction sought with a large enough effect; inconclusive = small, poorly fitted or top-dose-only effect, or another doubt; inactive = no such curve, though single readings can be large; an effect the other way counts as inactive or inconclusive. Potency is read from the fitted curve at half-maximal effect.

SMILES	G9a block	L3MBTL1 block	BAZ2B block	Sfp inh	HP1b chromo inh	JMJD2A Tudor inh
Cc1nc(CN2CCCCC2)c(O)c(=O)[nH]1	x	x	x	x	-16.0%	25.1µM*
COc1c(N)c2ccccc2[nH]c1=O	u	8.5%	0.7%	12.6µM*	24.4%	-6.8%
CCOC(=O)c1cc(-c2ccccc2)n(-c2cccc(C(=O)Nc3ccc(OC)cc3)c2)c1C	u	x	u	x	12.4%	u
O=C1c2cccnc2C(=O)N1c1cccc([N+](=O)[O-])c1	5.3%	x	56.2µM*	10.1%	32.0%	u
CCOc1cccc(/C=C2\NC(=S)N(c3ccccc3)C2=O)c1O	u	-2.0%	-26.3%	1.8%	-1.0%	-31.7%
CCOC(=O)COc1ccc(C)cc1C(=O)c1ccn2nc(-c3ccc(C)cc3)cc2n1	20.1%[59 µM]	x	-11.0%	x	25.8%	0.4%
O=C(N1CCOCC1)N1CCN(c2nc(-c3ccccc3)cs2)CC1	44.7µM*	-4.2%	u	u	6.8%	-26.4%
O=C(O)/C=C/c1ccc(-c2cccc(C(F)(F)F)c2)o1	44.7µM*	x	-1.4%	3.2%	47.8%	-20.3%
O=C(CCN1CCCCC1)c1ccc2c(c1)OCO2	7.94µM*	-6.2%	-23.7%[57.1 µM]	u	31.4%	0.0%
Cc1cc(C)c[n+](-c2[nH]c(=O)sc2/C=N/NC([S-])=Nc2ccccc2)c1	35.5µM*	-29.4%	u	-28.9%	u	u
Cc1ccc(CNC(=O)c2nc(-c3ccc(Cl)cc3)n3c2CCCCC3)cc1	8.91µM*	x	10µM*	x	u	22.4µM*
CC1=C(C(N)=O)C(c2ccccc2Br)n2ncnc2N1 (stereo not drawn)	-39.2%[59 µM]	x	-1.2%	x	26.3%[57 µM]	3.5%
COC(=O)c1c(NC(=O)C(=O)N2CCCC2)sc2c1CC(C)(C)OC2	34.4%	x	-0.3%	2.0%	64.6%	-5.3%
C=C(C)CNC(=S)Nc1cccc(N)n1	1.26µM*	-4.5%	u	-3.9%	9.3%	-20.6%
CCN(CC)CCN1C(=O)C(=O)/C(=C(/O)c2ccc3c(c2)CC(C)O3)C1c1ccc(OC)cc1 (stereo not drawn)	50.1µM*	-9.3%	-22.5%	22.1%	8.7%	u
CC(=O)c1cccc(NC(=O)Cn2c(=O)oc3cc(S(=O)(=O)NC4CCCC4)ccc32)c1	4.8%[59 µM]	x	-1.5%	x	48.3%	0.0%
COc1ccc(CCC(=O)N(C)CC(=O)Nc2ccc(N3CCOCC3)cc2)cc1	24.8%[59 µM]	x	-19.3%	27.3%	6.7%	-13.4%
COc1ccc(Cc2n[nH]c(=S)n2-c2ccc3c(c2)OCCO3)cc1	8.91µM*	4.2%	-23.5%	-24.2%	13.1%	6.31µM*
Cc1cc(C)cc(NC(=S)Nc2cccc3ccccc23)c1	59.2%	x	7.9%	3.9%	-11.6%	-30.9%
Cc1ccc(OCc2ccc(-c3nc(C#N)c(NCc4cccnc4)o3)o2)cc1	11.2µM*	x	17.8µM*	x	u	20µM*
CC(C)(C)OC(=O)N1CCC(c2c(C(=O)NCCCN3CCc4ccccc4C3)cnn2-c2ccccc2)CC1	-34.6%[59 µM]	x	1.0%[57.1 µM]	x	-13.5%	-30.4%
COc1cc(C(=O)OCC(=O)Nc2c(F)cccc2F)cc(OC)c1C	44.7µM*	u	u	7.4%	17.3%	5.3%[11.4 µM]
Cc1cccc(-n2c(SCC(=O)N3CC(=O)Nc4ccccc43)nc3ccccc3c2=O)c1C	44.7µM*	-0.9%	1.3%	-17.0%	18.1%	-24.1%
C=CCc1ccccc1OC[C@H](O)CNC(C)C	-14.5%[21.5 µM]	x	x	3.0%	x	x
CCN(CC)CCOc1cccc(C(C)C)c1	u	10.1%	u	-6.5%	u	6.31µM*
SMILES	G9a block	L3MBTL1 block	BAZ2B block	Sfp inh	HP1b chromo inh	JMJD2A Tudor inh
COc1ccc(CCNC(=O)C(=O)NCC(c2ccc3c(c2)OCO3)N2CCOCC2)cc1OC (stereo not drawn)	1.7%[59 µM]	x	-1.0%	x	13.4%[57 µM]	-19.0%
COc1ccc(CN(C)C2CCN(C)CC2)cc1OC	28.2µM*	-15.5%	56.2µM*	5.7%	1.2%	89.1µM*
CCCCNC(=O)NS(=O)(=O)c1ccc(CO)cc1	x	x	x	7.4%	x	x
COc1cc([C@@H]2Nc3c(F)cccc3[C@@H]3C=CC[C@@H]32)cc(Br)c1OC	-1.5%[59 µM]	x	3.7%	x	28.5%	2.1%
COc1cc2[nH]c(=S)nc(NC3CCCC3)c2cc1OC	31.6µM*	12.4%	-35.0%	-19.9%	x	x
O=C(Cc1ccc(Br)cc1)Nc1ccccc1N1CCCC1	50.1µM*	x	u	10.4%	-3.3%	u
Cc1ccc(Cl)cc1N1CCN(C(=O)c2ccc3c(c2)N(Cc2ccc(F)cc2)CCS3)CC1	u	x	u	x	11.9%	-30.5%
COc1cc(CN2CCN(c3cccc(Cl)c3)CC2)cc(OC)c1OC	12.6µM*	-17.5%	50.1µM*	-27.7%	u	3.55µM*
CCOc1ccc2c(c1)/C(=N/N1C(=O)c3ccccc3C1=O)C(=O)N2	-5.3%[59 µM]	x	-5.6%	17.7%	4.4%	-11.4%
Cc1noc2ncnc(N3CCCC(C(=O)NC(C)C)C3)c12 (stereo not drawn)	-4.6%[59 µM]	x	3.4%[57.1 µM]	x	4.4%	-7.1%
O=C(Nc1nc(=S)ss1)c1ccc(Cl)cc1Cl	u	-1.0%	-27.5%	12.6µM*	u	-3.9%[57.1 µM]
O=S(=O)(c1ccc(Cl)cc1)c1nc(-c2cccs2)oc1SCc1ccccc1F	-24.7%[59 µM]	x	-0.8%	x	42.3%	-1.7%
Cc1ccc(-c2nc(S(=O)(=O)c3ccccc3)c(SCC(=O)NCC3CCCO3)o2)cc1 (stereo not drawn)	35.5µM*	x	-3.2%	-9.4%	6.9%	-12.9%
CCOC(=O)c1c(C)[nH]c(N=Nc2cccc(C)c2)c1C	u	x	25.1µM*	-10.4%	u	25.1µM*
CC(C)(C)c1ccc(C(=O)Nc2nnc(C3=COCCO3)o2)cc1	-1.0%	x	u	4.4%	17.2%	-12.5%
O=C(NCCCn1ccnc1)c1cccnc1	6.9%[59 µM]	5.0%	-11.3%	3.6%	47.5%	-6.9%
CCN1C(=O)[C@H]2[C@H]3[C@H](O)[C@H](O)C/C(=N/NC(=O)OCc4ccccc4)[C@H]3CC[C@@H]2C1=O	x	x	x	-9.1%	x	x
